Among the data in PubChem BioAssay (NCI) are growth values, retold here.

This is part of a sample that, as a whole, favours compounds with a hit. Of some 83,000 tested, about 20% had one in any assay.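 For each line, cells grew in 96-well plates with the test compound present at a single concentration for 48 hours.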 Unmarked numbers belong to inactive results. The source made the active and inactive calls. How the source made its calls: active means growth percent below 10; inactive means the rest.

The test system of the assay is MDA-MB-468 breast. The experiment in a line: NCI-60 one-dose screen, 48 h (100 = growth as untreated, 0 = no growth, -100 = all killed). To be noted: 10 µM unless noted.

With `Nc1nc(Cl)cc(=O)n1Cc1ccccc1`, the growth was 97.3%. The value for `NS(=O)(=O)c1ccc(CCN=C=S)cc1` was -6.54% (active); that for `COc1ccc(C(=O)COC(=O)[C@H](C[Se][Se]C[C@H](NC(=O)c2ccc(Br)cc2F)C(=O)OCC(=O)c2ccc(OC)cc2)NC(=O)c2ccc(Br)cc2F)cc1` was -51.3% (active); that for `CCCCc1c(CCC)c(=N)c2ccccc2n1C` was 74.2%.

`CCN(Cc1cccc(S(=O)(=O)[O-])c1)c1ccc(C(=C2C=CC(=[N+](CC)Cc3cccc(S(=O)(=O)O)c3)C=C2)c2ccccc2S(=O)(=O)O)cc1`: the growth was 92.9%. Take `COc1ccc(Sc2ccc3[nH]c(=O)nc(N)c3c2)cc1`: the growth is 92.7%. In the case of `COc1ccc2c(c1)OC(N)=C(C#N)C2c1cc(OC)c(OC)c(OC)c1` (centres undefined), the growth was -20.9% (active).

As to `O=C(O)CCCCNC(=O)c1ccccc1`, the growth is 97.7%.

For `COC(=O)/C=C1/SC(=Nc2cccc(Cl)c2)N(CCc2c[nH]c3ccc(O)cc23)C1=O`, the growth was 24.7%. On to `CN(C)CCCn1c2c(c3cc(-c4ccco4)ccc3c1=O)C(=O)c1ccccc1-2`, for which the growth is 40.2%.

For `C(=C\c1nccc2c1[nH]c1ccccc12)/c1ccccc1`, the growth is -54% (active). The value for `CC(=O)O[C@H]1CC[C@@]2(C)[C@@H](CC[C@@H]3[C@@H]2CC(=O)[C@@]2(C)[C@H]3C[C@@H](C3CCCC3=O)[C@@H]2C(C)=O)C1` (some centres undefined) was 114%; that for `COc1ccc(/C(Cl)=N/N=C(\Cl)c2cc(OC)c(OC)c(OC)c2)cc1OC(C)=O` was 95.5%; that for `COc1ccc(-c2nc3sccn3c2-c2ccnc(NCCCNS(=O)(=O)c3ccc(F)cc3)n2)cc1` was 6.78% (active). The value for `COc1ccc2nc(Cl)c(/C=C3\CC(c4ccccc4)=NN(c4ccccc4)C3=O)cc2c1` was 74.9%. The figure for `O=c1cc(NC2CCN(CCCc3ccccc3)CC2)c2cc(Cl)ccc2o1` is -13.1% (active); for `CC(C)(C)c1ccc(OCCOC(=O)CBr)cc1` it is 87.6%; for `Cc1ccc(S(=O)(=O)c2nc(-c3ccc(F)cc3)oc2S(C)(=O)=O)cc1` it is 57.7%. Take `COc1ccc(Cc2nc(C#N)c(N3CCN(c4ccc(F)cc4)CC3)o2)cc1`: the growth is 78%. Consider `COc1cc(OC)cc(-c2ccc(-c3ccc(C(=N)N)o3)o2)c1`, for which the growth is 10.5%. The figure for `CC(=O)c1ccc(N=C(C#N)C2=C(O)c3ccccc3C2=O)cc1` is 94.5%. On to `COC1/C=C/OC2(C)Oc3c(C)c(O)c4c(O)c(c(C=NOC(c5ccccc5)c5ccccc5)c(O)c4c3C2=O)NC(=O)/C(C)=C/C=C/C(C)C(O)C(C)C(O)C(C)C(OC(C)=O)C1C` (centres undefined), for which the growth was 3.6% (active). As for `c1ccc(-c2n(Cc3ccc4ccccc4n3)cc[n+]2Cc2ccc3ccccc3c2)cc1`, the growth is -33.5% (active).

For the molecule `O=C(Nc1ccc(-n2cc(-c3ccncc3)c(-c3ccc(Cl)c(O)c3)n2)cc1)Nc1ccc(Cl)c(C(F)(F)F)c1`, the growth is -19.8% (active).

`CN1Cc2c(cc(CN3CCCCC3)n2C)C(c2ccc(Br)cc2)C1` (centres undefined): the growth is 56.2%. As to `Cc1ccc(S(=O)(=O)Oc2ccccc2-c2ccccc2)cc1`, the growth is -3.07% (active).

`CNC(=O)c1cc(Oc2ccc(NC(=O)c3nc(S(C)(=O)=O)n(C)c3-c3ccc(F)cc3)cc2)ccn1`: the growth was 79.1%. Take `Cc1ccc(C2Oc3ccccc3C3CC(c4cccs4)=NN32)cc1` (centres undefined): the growth is 109%. The figure for `N=C(N)c1ccc(-c2ccc(-c3ccc(Cl)cc3Cl)o2)nc1` is -33.8% (active); for `NC(=O)c1c(NC(=O)c2ccc(C(F)(F)F)cc2Cl)sc2c1CCC(=O)C2` it is -33.8% (active); for `C#Cc1nc(/C=C/C(=O)NO)cs1` it is 51.7%.

In the case of `CC(=O)Oc1c(Cl)c(Cl)c(Cl)c(Cl)c1Cl`, the growth is 113%.

In the case of `N#Cc1ccc(NC(=O)c2ccc3cccnc3c2O)cc1`, the growth was 1.27% (active). `O=[N+]([O-])c1ccc(-c2cn3nc(-c4c[nH]c5ccccc45)sc3n2)cc1`: the growth was 96%.
